Compounds with a hit are over-represented: about 6.1% of the library has one in this group of screens.
D1 ag = Allosteric Agonists of the Human D1 Dopamine Receptor: qHTS. HEK293 T-REx D1 cells, calcium flux, agonist mode. 360,000 tested, 1% active. D(1A) dopamine receptor (Homo sapiens), P21728. activation, % at 2 µM. AID 504660, 2011; in the data active means activation above about 30%; further: 0% is about no effect
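Tetracycline-induced HEK293 TREx D1 cells, force-coupled to calcium signalling, were dye-loaded with a no-wash calcium kit. Compound was pin-added after a 10 s baseline. Fluorescence was read kinetically at 1 cycle/s for 180 s, with calcium rises flagged as agonism.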
D1 antagonist = Antagonist of Human D 1 Dopamine Receptor: qHTS. activity change, negative = inhibition, % at 10 µM. D(1A) dopamine receptor (Homo sapiens), P21728. 360,000 tested, 3.2% active. HEK293 TREx D1 cells, calcium flux, dopamine EC80; stronger effect = lower value; in the data active means activity change below about -30%; further: on the % scale 0 is the no-effect control and ±100 the full control effect
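Allosteric or orthosteric antagonism assessed as attenuation of the calcium response to EC80 dopamine, added 180 s after compound, in induced HEK293 Trex D1 cells loaded with no-wash calcium dye.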
D1 PAM = Potentiators of Human D1 Dopamine Receptor: qHTS; HEK293 TREx D1 cells, calcium flux, dopamine EC20 potentiation; potentiation, % at 10 µM; 360,000 tested, 0.036% active; in the data active means potentiation above about 30%; further: 0% is about no effect
DRD3 antagonist = qHTS of D3 Dopamine Receptor Antagonist: qHTS; D3R cells, DiscoveRx beta-arrestin luminescence, antagonist mode; stronger effect = lower value; max response, negative = inhibition, %; 360,000 tested, 2.5% active; AID 652054, 2013; in the data active means max response below about -50%; inconclusive means no clear call, values can overlap the other calls; further: on the % scale 0 is the no-effect control and ±100 the full control effect
Target sequence (P35462 whole entry, looked up): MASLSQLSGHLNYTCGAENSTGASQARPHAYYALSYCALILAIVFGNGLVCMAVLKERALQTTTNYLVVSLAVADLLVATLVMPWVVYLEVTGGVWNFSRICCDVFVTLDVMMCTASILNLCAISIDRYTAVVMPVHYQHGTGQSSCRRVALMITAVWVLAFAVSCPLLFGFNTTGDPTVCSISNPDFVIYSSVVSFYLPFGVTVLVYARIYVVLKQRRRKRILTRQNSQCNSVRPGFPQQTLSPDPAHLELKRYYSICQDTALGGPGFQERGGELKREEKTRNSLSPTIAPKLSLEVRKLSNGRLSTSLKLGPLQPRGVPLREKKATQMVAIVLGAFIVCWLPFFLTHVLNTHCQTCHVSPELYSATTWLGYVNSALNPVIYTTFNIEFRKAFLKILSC
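Cells expressing the human receptor were seeded at 1500 cells/well, incubated overnight at 37 degrees C in 5% CO2, then exposed to library compounds with dopamine controls for 90 minutes at 37 degrees C before luminescent detection.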
D3 ag = qHTS of D3 Dopamine Receptor Agonist: qHTS; max activation, %; D3R DiscoveRx beta-arrestin cells, luminescence, 90 min; 410,000 tested, 0.58% active; AID 652048, 2013; in the data active means max activation above about 30%; further: 0% is about no effect
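Cells at 1500/well, incubated overnight, then treated with pinned compounds (dopamine as control) for 90 min at 37 degrees C. DiscoveRx reagent added for 30 - 60 minutes at room temperature; luminescence read.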
Numbers without * were called inactive; ? = inconclusive; · = not tested or not shown.

SMILES	D1 ag	D1 antagonist	D1 PAM	DRD3 antagonist	D3 ag
Cc1ccc(C(=O)NCC(=O)OC(C(=O)Nc2cc(C(F)(F)F)ccc2Cl)c2ccccc2)cc1 (centres undefined)	2	11	1	·	·
CCSc1ccc(-c2nn(-c3ccccc3)cc2/C=C(/C#N)C(=O)NCCCOC)cc1	12	-1	0	15	37*
CC(C)(C)OC(=O)NCc1ccc(CNC(=O)c2[nH]cnc2C(=O)NCC(=O)OCc2ccccc2)cc1	8	-8	-2	127	43*
Cc1ccc(NC2=C/C(=N\S(=O)(=O)c3cccs3)c3ccccc3C2=O)c(C)c1	-1	17	1	-91*	-22
O=C1CC(=C(c2ccccc2)c2ccccc2)C(=O)N1CCCCN1CCN(c2cccc(Cl)c2)CC1	1	-12	-4	-52*	23
Cc1ccc(S(=O)(=O)Nc2ccc3c(c2)OCCO3)cc1C	2	-6	-10	6	-1
O=C(NCCc1ccc(Cl)cc1)c1ccc(CSCc2ccc(Cl)cc2)o1	21	-11	-3	·	-6
Cc1noc(C)c1COC(=O)CCc1nc2ccccc2s1	2	-32*	-1	4	-1
COc1cc(/C=C/c2nc3cc(Cl)ccc3c(=O)n2-c2ccc(C)cc2C)cc(OC)c1OC	-1	-44*	-1	·	0
COc1ccc(Nc2nc(-c3c[nH]c4ccccc34)cs2)cc1	3	-39*	-1	-24	-11
COc1ccc(NC(=O)c2ccc(C)cc2Cl)c([N+](=O)[O-])c1	2	-5	-2	-63*	2
CCOc1cccc(C(=O)Nc2ccc3[nH]ncc3c2)c1	-4	-32*	-6	6	3
O=C(COC(=O)Cc1ccc(Cl)cc1)NCCc1ccccc1	8	-6	·	-5	1
O=C(Nc1c(C(=O)c2ccc(Cl)cc2)oc2ccccc12)c1cc(=O)c2ccccc2o1	3	-6	2	·	-4
COc1ccc(NC(=O)NCCCN2CCN(c3ccccc3F)CC2)cc1	6	-86*	-13	?	34*
CCn1cc(C(=O)NCCc2ccc(Cl)cc2)c(=O)c2cc(S(=O)(=O)N3CCC(C)CC3)ccc21	-1	-2	2	·	-6
CC(CC(=O)Nc1ccc(C(N)=O)cc1)c1ccccc1 (centres undefined)	2	3	-3	?	-3
CCOc1ccc(CCNC(=O)CCc2nnc3ccc(N4CCOCC4)nn23)cc1OCC	2	-24	-5	-2	0
Cc1cccc(C)c1C(OCCN(C)C)C1CCCCC1 (centres undefined)	12	-12	-1	-89*	16
Cc1snc(S(=O)(=O)/C(C#N)=N\Nc2ccccc2)c1C#N	0	7	1	-18	-1
COCCN(C(=O)CCC(=O)Nc1nccs1)C(C(=O)NC(C)(C)C)c1ccc(C)cc1 (centres undefined)	0	5	-5	3	38*
c1ccc(OCCCc2nc(-c3ccncc3)no2)cc1	4	-11	-7	-52*	2
CCOC(=O)C1CCN(C(=O)C2CCC(=O)N(CC3CCCCC3)C2)CC1 (centres undefined)	2	12	-4	3	6
COc1cc(NC(=O)CCc2c(C)nn(-c3ccc(N4CCCCC4)nn3)c2C)cc(OC)c1OC	1	3	-4	·	73*
Cc1ccc(S(=O)(=O)N(Cc2ccccc2F)C(=O)N2CCN(C)CC2)cc1	1	-3	-5	25	-3
SMILES	D1 ag	D1 antagonist	D1 PAM	DRD3 antagonist	D3 ag
CC(C)(C)c1ccc(/C=C2\Oc3cc(O)ccc3C2=O)cc1	11	-46*	-3	29	3
O=C(Nc1ccccc1[N+](=O)[O-])OCC=Cc1ccccc1	·	·	·	-9	3
c1ccc(C[C@H]2CN=C(Nc3ccccc3)N2CC2CCCC2)cc1	·	·	·	1	-6
COc1ccc(NC(=O)Cn2c(SCc3ccc(C)cc3)nc3cccnc32)c(OC)c1	11	-27	-3	·	39*
O[C@@H]1CO[C@H]2[C@@H]1OC[C@@H]2O	·	·	·	·	1
Cn1c2cc(S(C)(=O)=O)sc2c2cnn(Cc3ccccc3F)c(=O)c21	7	-24	18	·	·
CC1CN(Cc2cc(=O)n3ccsc3n2)CC(C)O1 (centres undefined)	1	-49*	1	-4	-1
CCOC(=O)N1CCC(NC(=O)CS(=O)Cc2nc(-c3ccc(C)cc3)oc2C)CC1 (centres undefined)	-1	-35*	-2	15	6
CCN1C(=O)c2ccccc2S(=O)c2ccc(C(=O)NCc3ccc(OC)cc3)cc21 (centres undefined)	1	12	5	-51*	-7
Cc1nn(CC(=O)Nc2ccc3c(c2)CCC3)c(C)c1[N+](=O)[O-]	1	12	-1	-30	-14
COc1ccc(C2NCCc3sccc32)cc1 (centres undefined)	4	-1	4	11	73*
CCOc1ccc(Br)cc1S(=O)(=O)Nc1cccc(S(=O)(=O)N(C)c2ccccc2)c1	2	9	-4	-25	-6
Cn1c2ccccc2c2c(C(=O)N3CCN(c4cccc(Cl)c4)CC3)cn(C3CCCCC3)c(=O)c21	8	0	-2	·	2
Cc1cc(N/C(=N\S(=O)(=O)c2ccc(F)cc2F)c2ccccc2)no1	0	·	0	15	7
CCCCNC(=O)C1(C)CCCCN1C(=O)c1c(C)noc1C (centres undefined)	·	·	·	0	-5
O=C(CCN1CCN(c2ccccc2)CC1)NNC(=O)c1cccc2ccccc12	1	-9	-4	-15	53*
Cc1nc(CCN2C(=O)c3ccccc3C2=O)cs1	5	-29	-6	-8	-6
CC(=O)Nc1ccc(NC(=O)C(C)OC(=O)CNS(=O)(=O)/C=C/c2ccc(C)cc2)cc1 (centres undefined)	-2	9	-1	-54*	2
Cc1ccc(CN2CC(N3CCN(CCO)CC3)CS2(=O)=O)cc1 (centres undefined)	·	·	·	-61*	-4
Cc1ccc(-n2c(=O)c3sccc3n(CC(=O)NC3CCCC3)c2=O)cc1	3	12	·	-15	-16
NC(=O)Nc1ccc(C(=O)OCC(=O)Nc2cccc(S(=O)(=O)NC3=NCCCCC3)c2)cc1	3	12	1	3	1
COc1ccccc1NC(=O)C1=C(C)Nc2ncnn2C1c1ccc[nH]1 (centres undefined)	5	5	-4	·	-4
Cc1ccc(-n2cc(CNCCCn3cccn3)c(-c3cccc(C)c3)n2)cc1	44*	-41*	-15	-73*	-20
O=C(N/N=C/c1ccc([N+](=O)[O-])cc1)c1cccnc1	-2	28	-5	-19	-9
O=C(COc1cccc(C(F)(F)F)c1)Nc1ccc2[nH]ncc2c1	3	1	-2	3	-2
